The nature of experiment [1]: compounds binding Alexa647 anti-His antibody – biochemical, small-molecule microarray, 635 nm fluorescence, artefact control for SMM control protein annotation, primary screen (AID 1128).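 Also: score merges feature fluorescence with signal-to-noise for each printed compound spot.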 To be noted: higher = more signal.
Experiment [2] concerns Human papillomavirus type 1a E7 protein (residues 1-88). Nature of the experiment: HPV1a E7 small-molecule binders, primary screen, biochemical, small-molecule microarray, residues 1-88, 635 nm (AID 1129). To be noted: small-molecule microarray binding, fluorescence 635 nm; higher = more signal.
Experiment [3] deals with Focal adhesion kinase 1 (Homo sapiens) (UniProt Q05397). Nature of the experiment: PTK2 protein binding on printed compound slides – biochemical, small-molecule microarray, 635/667 nm fluorescence, BSA, DTT, primary screen (AID 1130).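 Also: composite of spot emission at 667 nm and signal to noise over triplicate slides.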 To be noted: 635 nm fluorescence, higher = more signal.
Sequence of Focal adhesion kinase 1 (Homo sapiens) (Q05397 whole entry, looked up): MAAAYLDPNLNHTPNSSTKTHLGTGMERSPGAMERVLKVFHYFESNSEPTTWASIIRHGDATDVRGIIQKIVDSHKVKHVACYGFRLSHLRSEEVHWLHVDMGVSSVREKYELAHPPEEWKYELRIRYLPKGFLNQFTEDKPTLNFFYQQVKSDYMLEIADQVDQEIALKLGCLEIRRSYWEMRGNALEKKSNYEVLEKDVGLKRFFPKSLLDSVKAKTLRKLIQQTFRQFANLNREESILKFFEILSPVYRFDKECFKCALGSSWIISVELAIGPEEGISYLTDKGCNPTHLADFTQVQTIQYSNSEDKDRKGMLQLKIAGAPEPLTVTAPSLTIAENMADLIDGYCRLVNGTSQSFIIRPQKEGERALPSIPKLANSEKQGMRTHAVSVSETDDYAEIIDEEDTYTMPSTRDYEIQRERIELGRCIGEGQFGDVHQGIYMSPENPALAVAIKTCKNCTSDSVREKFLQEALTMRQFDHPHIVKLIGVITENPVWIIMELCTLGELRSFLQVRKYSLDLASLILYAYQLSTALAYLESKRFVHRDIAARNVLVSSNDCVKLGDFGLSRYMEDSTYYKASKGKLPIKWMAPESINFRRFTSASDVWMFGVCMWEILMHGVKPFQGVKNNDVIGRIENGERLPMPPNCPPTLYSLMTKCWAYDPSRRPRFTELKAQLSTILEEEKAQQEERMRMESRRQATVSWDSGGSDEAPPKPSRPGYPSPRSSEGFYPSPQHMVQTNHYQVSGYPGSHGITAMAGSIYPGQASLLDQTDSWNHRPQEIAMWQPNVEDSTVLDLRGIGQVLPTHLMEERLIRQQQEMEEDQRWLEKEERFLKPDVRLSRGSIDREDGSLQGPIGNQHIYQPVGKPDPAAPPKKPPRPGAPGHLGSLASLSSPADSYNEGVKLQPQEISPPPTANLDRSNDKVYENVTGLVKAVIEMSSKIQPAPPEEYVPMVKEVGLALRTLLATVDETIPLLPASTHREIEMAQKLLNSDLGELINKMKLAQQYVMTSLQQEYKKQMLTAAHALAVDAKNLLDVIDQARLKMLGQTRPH
Experiment [4] concerns Fibrinogen (Alexa647-labelled). As to the kind of experiment: Alexa647-fibrinogen binding to printed small molecules – biochemical, small-molecule microarray, 635/667 nm fluorescence, artefact control for SMM control-protein annotation, profiling panel (AID 1131).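 Also: z-score merges 667 nm fluorescence with per-spot signal-to-noise over triplicate slides.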 The following applies: fibrinogen-A647 binding fluorescence, higher = more signal.
The target of experiment [5] is Follistatin (Homo sapiens) (UniProt P19883). Nature of the experiment: FST protein binding to printed compounds – biochemical, small-molecule microarray, 635/667 nm fluorescence, primary screen (AID 1132). The following applies: 635 nm fluorescence, higher = more signal.
Sequence of Follistatin (Homo sapiens) (P19883 whole entry, looked up): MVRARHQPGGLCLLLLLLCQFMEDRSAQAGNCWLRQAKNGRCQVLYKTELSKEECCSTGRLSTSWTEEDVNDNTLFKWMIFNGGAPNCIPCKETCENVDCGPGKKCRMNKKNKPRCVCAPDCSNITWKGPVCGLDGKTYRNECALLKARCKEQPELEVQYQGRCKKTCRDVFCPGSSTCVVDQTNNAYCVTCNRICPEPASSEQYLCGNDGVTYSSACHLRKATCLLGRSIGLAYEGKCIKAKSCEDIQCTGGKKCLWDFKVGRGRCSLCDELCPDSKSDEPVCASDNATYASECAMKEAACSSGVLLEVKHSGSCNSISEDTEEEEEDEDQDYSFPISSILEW
Experiment [6] has as its target Fibroblast growth factor 2 (Homo sapiens) (UniProt P09038). As to the kind of experiment: basic fibroblast growth factor binding to printed compounds – biochemical, small-molecule microarray, 635/667 nm fluorescence, primary screen (AID 1133). The following applies: FGF2, fluorescence 635/667, higher = more signal.
Experiment [7] can be described thus: JC-1 mitochondrial potential readout, lung cancer cells – cell-based, A549, JC-1 fluorescence, basal, 24 h, 100 nL, profiling panel (AID 1138).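 Also: A549 lung adenocarcinoma cells under basal conditions with no added stimulus; test concentration not given here.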 The following applies: higher = more signal.
For experiment [8], the system named is Lefty1. As to the kind of experiment: Lefty1 protein binding to printed compounds – biochemical, small-molecule microarray, 635/667 nm fluorescence, primary screen (AID 1139). The following applies: fluorescence 635/667, higher = more signal.
In experiment [9] the test system is wheat germ agglutinin (Triticum aestivum), Alexa647-labelled. Nature of the experiment: Alexa647-WGA lectin binding to printed small molecules – biochemical, small-molecule microarray, 635/667 nm fluorescence, artefact control for SMM control-protein annotation, profiling panel (AID 1140).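 Also: score merges 667 nm feature emission with signal to noise over triplicate slides.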 To be noted: WGA-A647 binding, 635 nm fluorescence, higher = more signal.

The target of experiment [10] is Luciferin 4-monooxygenase (Photinus pyralis) (UniProt P08659). Nature of the experiment: inhibition of purified Photinus pyralis luciferase – biochemical, luminescence, purified enzyme, 2006 set, primary screen (AID 1141).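 Also: cell-free assay with purified firefly luciferase at 100 ng per well in PBS; test concentration not given here.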 To be noted: purified firefly luciferase, SteadyGlo luminescence, 30 min; higher = more signal, called active from +8 up or from −8 down.
Sequence of Luciferin 4-monooxygenase (Photinus pyralis) (P08659 whole entry, looked up): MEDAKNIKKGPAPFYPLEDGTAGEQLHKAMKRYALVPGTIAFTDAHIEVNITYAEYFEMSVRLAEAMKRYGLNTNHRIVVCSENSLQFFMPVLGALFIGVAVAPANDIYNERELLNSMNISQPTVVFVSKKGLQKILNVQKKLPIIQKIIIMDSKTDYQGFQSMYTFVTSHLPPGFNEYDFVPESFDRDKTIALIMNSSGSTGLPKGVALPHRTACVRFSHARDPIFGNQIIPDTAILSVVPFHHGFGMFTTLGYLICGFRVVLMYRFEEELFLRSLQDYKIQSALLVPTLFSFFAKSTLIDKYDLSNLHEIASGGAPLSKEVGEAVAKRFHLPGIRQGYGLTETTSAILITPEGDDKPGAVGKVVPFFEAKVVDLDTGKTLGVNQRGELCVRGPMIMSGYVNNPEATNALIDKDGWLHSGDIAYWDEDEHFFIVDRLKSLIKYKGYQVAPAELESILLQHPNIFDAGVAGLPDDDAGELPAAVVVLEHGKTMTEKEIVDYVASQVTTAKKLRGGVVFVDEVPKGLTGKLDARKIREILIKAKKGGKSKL

Active and inactive are the calls of the source.

Sequence of Fibroblast growth factor 2 (Homo sapiens) (P09038 whole entry, looked up): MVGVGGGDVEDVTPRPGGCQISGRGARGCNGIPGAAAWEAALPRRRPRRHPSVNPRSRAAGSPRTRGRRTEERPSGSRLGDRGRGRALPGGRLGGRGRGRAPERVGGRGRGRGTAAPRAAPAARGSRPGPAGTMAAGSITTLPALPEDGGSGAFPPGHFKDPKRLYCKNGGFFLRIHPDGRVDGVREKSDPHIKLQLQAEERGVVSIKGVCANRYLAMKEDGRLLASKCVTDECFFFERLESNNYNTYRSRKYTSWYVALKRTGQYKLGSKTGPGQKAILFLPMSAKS

Take `CCOC(=O)[C@H](Cc1ccccc1)NC(=O)CCC1CC(OC(=O)NCCc2ccc(F)cc2)CC2(CCCC(COC(=O)NCCc3ccc(Cl)cc3)O2)O1` (stereo not given in full): the composite z-score in experiment [1] is 1.03; in experiment [2], 1.09; in experiment [3], 0.671; in [4], 0.832; in experiment [5], 0.326; in experiment [6], 0.996. For the same compound, the composite z-score in [8] was determined as 0.583; in [9], 0.105. The values for the z-score in experiment [7] and in experiment [10] were 0.699 and 0.361 (inactive), respectively.

As for `CCOC(=O)NN=C1C[C@@H](O)[C@@H](O)[C@@H]2[C@@H]3C(=O)N([C@@H](C)c4ccccc4)C(=O)[C@@H]3CC[C@@H]12`, the composite z-score in experiment [1] is -0.43; in experiment [2], 0.0085; in experiment [3], 0.692; in experiment [4], 0.897; in [5] it was 1.28; in experiment [6] it was 0.642. For the same compound, the results for the composite z-score in experiment [8] and in experiment [9] were 1.3 and 0.193, respectively. The z-score was -0.337 in [7] and 0.685 (inactive) in [10].

With `CO[C@@H]1C=CCC(=O)N[C@@H](C)C(=O)OC[C@@H](OC)[C@H](C)CCCC(=O)OC[C@H]1C`, the composite z-score in experiment [1] is 2.07; in experiment [2], -1.64; in experiment [3] it was -0.195; in experiment [4] it was -1.64; in [5] it was 1.39; in experiment [6] it was 0.343. In addition, the composite z-score in [8] is 1.37; in [9], -0.268. Further, the values for the z-score in experiment [7] and in [10] were -0.393 and 1.13 (inactive), respectively.

`Cc1ccc(S(=O)(=O)N[C@H]2COC(=O)CC=C[C@H](C)[C@@H](NS(=O)(=O)c3ccc(C)cc3)COC(=O)CC=C[C@@H]2C)cc1`: the composite z-score was -0.308 in experiment [1]; 0.42 in experiment [2]; 0.106 in experiment [3]; 0.129 in [4]; 0.471 in experiment [5]; 0.647 in experiment [6]. In addition, the composite z-score worked out at 0.556 in experiment [8] and 0.0337 in experiment [9]. Moreover, the z-score is -0.617 in experiment [7] and 0.846 (inactive) in experiment [10].

Take `COc1cccc([C@H]2Oc3ccc(OC)cc3C(=NO[C@@H](C)c3cn([C@H](CO)Cc4ccccc4)nn3)[C@@H]2O)c1`: the composite z-score is -2.13 in [1]; -0.92 in [2]; -0.104 in [3]; 0.778 in [4]; -0.476 in experiment [5]; 0.109 in experiment [6]. For the same compound, the composite z-score in experiment [8] worked out at 0.102; in experiment [9], 0.305. The results for the z-score in experiment [7] and in experiment [10] were -1.09 and -0.0592 (inactive), respectively.

For the compound `CCN1C(=O)[C@H]2[C@H]3[C@H](O)[C@H](O)CC(=NOC[C@H]4O[C@H](c5ccccc5)C=C[C@@H]4Oc4ccc(OC)cc4)[C@@H]3CC[C@H]2C1=O`, the composite z-score in [1] was -0.157; in experiment [2], 0.829; in experiment [3] it was -0.139; in [4] it was 0.894; in experiment [5], 0.74; in [6], 1.01. Moreover, the figures for the composite z-score in experiment [8] and in experiment [9] were 1.19 and 0.246, respectively. Moreover, the z-score was 0.385 in [7] and 0.468 (inactive) in experiment [10].

In the case of `CCN1C(=O)[C@H]2[C@H]3[C@H](O)[C@H](O)CC(=NNC(=O)OCc4ccc(OC)cc4)[C@@H]3CC[C@H]2C1=O`, the composite z-score in experiment [1] was 0.0221; in experiment [2], -0.562; in [3], 0.0875; in experiment [4], -0.193; in experiment [5], -0.735; in [6], 0.193. For the same compound, the composite z-score in [8] was -0.524; in experiment [9], 0.0083. The z-score is -0.0338 in experiment [7] and -0.207 (inactive) in experiment [10].

Regarding `C[C@H]1CC[C@H]2C(=O)O[C@H](COc3ccc(C(C)(C)C)cc3)CN2[C@@H]1c1ccc(Br)cc1`, the composite z-score is 2.63 in [1]; 0.243 in [2]; 0.189 in [3]; 0.503 in experiment [4]; 0.0469 in experiment [5]; -0.101 in experiment [6]. Besides, the values for the composite z-score in [8] and in [9] were 0.395 and 0.034, respectively. Besides, the z-score was 0.972 in experiment [7] and -1.73 (inactive) in experiment [10].

For the compound `COC(=O)CC=C[C@@H](C)[C@@H](C=NOCC[C@@H]1C=C[C@H](OC(C)=O)[C@@H](COC(C)=O)O1)OC`, the composite z-score was -0.131 in experiment [1]; 0.34 in experiment [2]; 0.222 in [3]; -0.902 in experiment [4]; 0.73 in experiment [5]; 0.785 in experiment [6]. Besides, the composite z-score was 0.66 in experiment [8] and -0.876 in experiment [9]. For the same compound, the z-score in experiment [7] was 0.493; in experiment [10], 0.177 (inactive).

On to `CCCNC(=O)OC[C@H]1O[C@H](CCON=C(C)CCN2CCc3nc(CC)c(CC)cc3C2)C=C[C@@H]1Oc1ccc(OC)cc1`, for which the composite z-score in experiment [1] is 0.869; in [2] it was -0.476; in experiment [3], 0.512; in experiment [4] it was 0.564; in [5], 0.248; in experiment [6], -0.167. The composite z-score in experiment [8] came out at 0.374; in experiment [9], 0.316. The z-score in experiment [7] was 0.77; in experiment [10], -0.512 (inactive).

As for `CC(C)=CCCC(C)=CCON=C1C[C@@H](O)[C@@H](O)[C@@H]2[C@@H]3C(=O)N(C[C@@H]4CCCO4)C(=O)[C@@H]3CC[C@H]12`, the composite z-score in [1] was 1.39; in [2] it was 1.13; in experiment [3], 0.349; in experiment [4], 0.499; in experiment [5], 1.13; in [6], 0.945. Further, the values for the composite z-score in experiment [8] and in experiment [9] were 1.24 and 0.572, respectively. For the same compound, the z-score in [7] was -0.773; in [10], 0.217 (inactive).

As for `CON=CC[C@@H]1C=C[C@H](OC(C)=O)[C@@H](COC(C)=O)O1`, the composite z-score in [1] was 0.0374; in [2], -0.534; in [3], 0.538; in experiment [4], -0.146; in experiment [5], 0.606; in experiment [6], 0.495. The values for the composite z-score in [8] and in [9] were 0.596 and 0.0389, respectively. Moreover, the z-score in experiment [7] is 0.296; in experiment [10], 0.218 (inactive).

In the case of `CO[C@H]1COC(=O)[C@@H]2CCCN2C(=O)CC=C[C@@H](C)[C@H](OC)COC(=O)[C@@H](OCc2ccccc2)C=C[C@@H]1C`, the composite z-score in experiment [1] is -0.228; in experiment [2], -1.15; in [3], 0.0122; in experiment [4] it was -0.557; in [5], 1.27; in experiment [6], 1.02. For the same compound, the composite z-score in experiment [8] was 1.5; in experiment [9], -0.83. For the same compound, the results for the z-score in experiment [7] and in [10] were 0.0486 and 0.168 (inactive), respectively.

In the case of `COc1ccc(COC(=O)NN=C2C[C@@H](O)[C@@H](O)[C@@H]3[C@@H]4C(=O)N(C5CCCCC5)C(=O)[C@@H]4CC[C@H]23)cc1`, the composite z-score is -0.823 in experiment [1]; -0.552 in experiment [2]; -0.497 in experiment [3]; -0.439 in experiment [4]; -1.72 in [5]; -1.04 in [6]. For the same compound, the composite z-score in experiment [8] is -1.42; in [9] it was 0.778. Moreover, the z-score in [7] is 0.195; in experiment [10], -0.224 (inactive).

As to `O=C1[C@H]2[C@H]3[C@H](O)[C@H](O)CC(=NOC[C@@H](O)COCc4ccco4)[C@@H]3CC[C@H]2C(=O)N1C[C@@H]1CCCO1`, the composite z-score in experiment [1] was 0.142; in experiment [2], -0.12; in experiment [3], -0.288; in [4], -0.652; in experiment [5] it was 0.907; in experiment [6], 1.34. The composite z-score was 1.17 in experiment [8] and -0.559 in [9]. In addition, the z-score is -0.00687 in experiment [7] and 0.31 (inactive) in experiment [10].

As to `CC[C@@H](c1ccccc1)n1c(=O)n2n(c1=O)[C@H]1[C@H](O)[C@@H]3O[C@@H]3C(=NOC[C@@H](O)COCc3ccco3)[C@H]1CC2`, the composite z-score is -0.74 in [1]; -0.629 in experiment [2]; 0.587 in experiment [3]; -1.9 in experiment [4]; 0.361 in experiment [5]; 0.167 in experiment [6]. Besides, the composite z-score came to 0.389 in experiment [8] and 0.534 in [9]. Also, the z-score in experiment [7] is -0.0823; in experiment [10] it was -0.47 (inactive).

The record behind these values is PubChem BioAssay.
